Screens as filed in PubChem.
Compounds with a hit are over-represented: about 1.2% of the library has one in this group of screens.
RGS16-Gao HTS = RGS16-Galphao interaction regulator (human); AID 1441; 0.38% of 220,000 active; binding response (% of control), % at 10 µM; O15492+P09471; bead-based flow cytometry RGS16-Galphao binding, fluorescence; actives lie on both sides; call rule not given here;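 also: Galphao activated by GDP with aluminum fluoride before binding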
Target sequence (O15492 whole entry, looked up): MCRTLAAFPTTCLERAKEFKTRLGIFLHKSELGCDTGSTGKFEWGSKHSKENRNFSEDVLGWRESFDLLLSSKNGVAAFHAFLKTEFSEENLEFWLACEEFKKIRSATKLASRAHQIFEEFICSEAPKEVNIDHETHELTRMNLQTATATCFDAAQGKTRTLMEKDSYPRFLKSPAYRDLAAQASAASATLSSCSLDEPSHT
Target sequence (P09471 whole entry, looked up): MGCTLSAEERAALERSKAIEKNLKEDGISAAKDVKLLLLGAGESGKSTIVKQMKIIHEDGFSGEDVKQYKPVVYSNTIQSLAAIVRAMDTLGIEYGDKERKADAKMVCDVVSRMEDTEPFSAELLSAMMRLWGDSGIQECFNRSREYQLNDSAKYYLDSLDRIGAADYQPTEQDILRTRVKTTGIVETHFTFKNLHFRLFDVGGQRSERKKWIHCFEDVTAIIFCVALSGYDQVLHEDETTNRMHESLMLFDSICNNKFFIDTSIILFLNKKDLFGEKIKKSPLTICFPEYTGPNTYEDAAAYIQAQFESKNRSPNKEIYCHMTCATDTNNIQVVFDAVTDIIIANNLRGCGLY
GSH fluor = GSH bead compound fluorescence profile | GSH beads flow cytometry, compound fluorescence 488/530 nm; hits give high values | fluorescence (KMESF) at 10 µM | 0.25% of 190,000 active; in the data active = fluorescence above about 89;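 also: glutathione beads carrying GST-tagged Bcl family fusion proteins plus one bare bead set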
RGS8-Gao reg = regulators of human RGS8-Galphao interaction. P09471. response (percent of control binding), % at 10 µM. AID 1423. multiplexed bead flow cytometry, RGS8-Galphao binding; actives lie on both sides. 0.34% of 220,000 active; in the data active = response below about 60% or above about 140%; inactive = in between;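 also: Galphao activated as the GDP aluminium fluoride complex binding bead-coupled RGS8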
Target sequence (P09471 whole entry, looked up): as above
Avidin bead fluor = compound fluoresces at 488/530 nm on avidin beads; fluorescence (KMESF) at 10 µM; compound fluorescence 488/530 nm, flow cytometry; hits give high values; AID 1775; 0.38% of 220,000 active; in the data active = fluorescence above about 47
RGS4-Gao reg = modulates binding of RGS4 to human Galphao | AID 1415 | Multiplexed bead flow cytometry; actives lie on both sides | 0.33% of 220,000 active | binding response (% of control), % at 10 µM; in the data active = binding response below about 49% or above about 150%; inactive = in between;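 also: fluorescent Galphao activated with aluminum fluoride binding bead-coupled RGS4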
RGS7-Gao reg = human RGS7-Galphao interaction regulation; P09471; Multiplexed bead flow cytometry, RGS7-Galphao binding; actives lie on both sides; binding response (% of control), % at 10 µM; 0.35% of 220,000 active; AID 1439; in the data active = binding response below about 49% or above about 150%; inconclusive = no clear call, values can overlap the other calls; inactive = in between;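 also: fluorescent Galphao held in activated GDP-AlF4 state binding bead-coupled RGS7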
Of the large screens only hits and unclear results are named; the others gave an inactive call; ! = not confirmed by another sample; [ ] = remark or other dose.

CCC1(CC)C(=O)N(C)C(=O)NC1=Nc1ccccc1	GSH fluor 273
CCOC(=O)c1ccccc1NC(=O)Cn1cnc2c(nnn2-c2ccc(C)cc2)c1=O	none
CCN(CC)CCNc1nc(-c2ccco2)c2c(c1C#N)CC(C)(C)OC2	Avidin bead fluor 48
N#Cc1ccc(Cl)cc1NC(=O)COC(=O)c1ccc2c(c1)OCCO2	Avidin bead fluor 66
COc1cccc(N2CCN(C(=S)NCc3ccco3)CC2)c1	none
COc1ccccc1-c1noc(-c2cc(OC)c(OC)c(OC)c2)n1	none
O=C(O/N=C1\CCS(=O)(=O)c2sccc21)c1ccccc1	Avidin bead fluor 51
Nc1nc(N2CCOCC2)nc(N(c2ccccc2)c2ccccc2)n1	none
COC(=O)C(NC(=O)CSc1nc(N)cc(=O)[nH]1)c1ccccc1 (stereo unspecified)	none
COCCNC(=S)NC(=O)CC12CC3CC(CC(C3)C1)C2	none
CC(O)C1C(=O)OC2(C)CC(C)(C)NC(=S)N12 (stereo unspecified)	GSH fluor 119
COC(=O)c1ccc(OC(=O)c2ccccn2)cc1	GSH fluor 269
O=C(COC(=O)Cc1ccsc1)Nc1ccc(Cl)c(S(=O)(=O)N2CCOCC2)c1	none
Nc1c(C(=O)OCC(=O)NCc2ccccc2)[nH]c(=O)[nH]c1=O	RGS7-Gao reg inconclusive (no result: GSH fluor)
CC1(C)Oc2ccc3ccc(=O)oc3c2-c2cnoc21	Avidin bead fluor 56
Nc1ccc(N2CCN(C(=O)c3cccs3)CC2)cc1	none
O=C(N1CCN(c2ccccc2)CC1)C12CC3CC(CC(C3)C1)C2	none
O=C(COC(=O)/C=C/c1cccs1)Nc1ccccc1Cl	none
CCCCN(CC)Cc1ccc(CNC(=O)Nc2ccc(OCC)cc2)o1	Avidin bead fluor 87
CCOC(=O)C(C)Oc1ccc(OCc2ccccc2)cc1 (stereo unspecified)	none
Cc1cccc(NC(=S)NC23CN4CN(CN(C4)C2)C3)c1C	none
CCCCOc1ccc(C2CC(=O)NC2=O)cc1 (stereo unspecified)	Avidin bead fluor 79
O=C(c1ccc(Cn2cc(Br)cn2)o1)N1N=C(C(F)F)CC1(O)C(F)F (stereo unspecified)	Avidin bead fluor 66, RGS4-Gao reg 150[activator]
COc1ccc(CCc2nnc(CCC(=O)NCCc3ncccc3C)o2)cc1	none
CCn1c(=O)n(CC(=O)N2CC(C)CC(C)C2)c(=O)c2ccccc21 (stereo unspecified)	none
CCCCNC(=O)COC(=O)CCC(=O)c1ccc(F)cc1	GSH fluor 266
Cc1oc(-c2cccs2)nc1CN1CCC(c2ccccc2)CC1	none
CC(C)(C)C(=O)N(CCN(C(=O)C(C)(C)C)c1ccccc1)c1ccccc1	Avidin bead fluor 50
CCOc1ccccc1NC(=O)N1C2CCCC1CC(NC(=O)C1CC1)C2 (stereo unspecified)	GSH fluor 96
Clc1ccc(/C=N/Nc2nn[nH]n2)cc1	GSH fluor 144
O=C(O)c1ccc(-c2ccc(/C=C3\NC(=O)N(Cc4ccc(Cl)cc4)C3=O)o2)cc1Cl	none
CC(C)N=C1NN=C(c2ccc(F)cc2)CS1	none
O=C(c1cccc(F)c1)N1CCC(N2CCCCCC2)CC1	none
Cc1ccc(S(=O)(=O)NC(=O)NCc2ccccn2)cc1	GSH fluor 256
CN(C)c1nc(N2CCOCC2)nc(N(c2ccccc2)c2ccccc2)n1	GSH fluor 266
Cc1ccc(Nc2c3c(nc4ncnn24)CCC3)cc1	Avidin bead fluor 82
Cc1c(C(=O)OC(C)C)sc(NC(=O)C2CCCO2)c1C(=O)OC(C)C (stereo unspecified)	GSH fluor 93
COc1cc(NC(=O)c2cc3cccc(OC)c3o2)cc(C(=O)Nc2cccc(C(F)(F)F)c2)c1	RGS7-Gao reg inconclusive (no result: GSH fluor)
CC1CN(C2CCN(C(=O)COc3ccc(Cl)cc3)CC2)CC(C)O1 (stereo unspecified)	none
Cc1cc(=O)oc2cc(OCC(=O)N3CCOCC3)ccc12	GSH fluor 122
O=C(COc1cccnc1[N+](=O)[O-])Nc1ccc2c(c1)OC(F)(F)O2	none
CCOC(=O)CCCNC(=O)COC(=O)c1cccc(C)c1O	GSH fluor 261
C=CCNc1nc(Nc2ccc(OC)cc2OC)nc(OCC)n1	Avidin bead fluor 75
Cc1nc2ccccc2c(=O)n1/N=C/c1ccccc1	none
COc1ccc(-c2nc(-c3ccccc3)nc(N3CCN(C)CC3)c2C#N)cc1	Avidin bead fluor 51
Cc1cc(C(=O)CNCc2ccco2)c(C)n1-c1ccc(F)cc1	GSH fluor 248
NC1=NC2CS(=O)(=O)CC2S1 (stereo unspecified)	none
CCOC(=O)c1cc(-c2ccc(C)cc2)n(CCC(=O)NC(C)CC)c1C (stereo unspecified)	Avidin bead fluor 64
CCCCC(=O)Nc1cccc(NC(=O)c2ccc(Br)cc2)c1	Avidin bead fluor 49
CCNC(=S)N(Cc1cccs1)Cc1cc2cc(OCC)ccc2[nH]c1=O	GSH fluor 239
CCc1cccc(CC)c1NC(=O)/C(C#N)=C/c1ccccc1C(F)(F)F	none
O=C(COC(=O)c1ccc(S(=O)(=O)NCc2ccco2)cc1)c1ccccc1	none
O=C(Nc1ccccc1)Nc1ccccn1	Avidin bead fluor 68!, RGS7-Gao reg inconclusive
COc1ccc(N2C(=O)C(CC(=O)Nc3ccccc3)N(Cc3ccccn3)C2=S)cc1 (stereo unspecified)	none
CCN(CC)C(=O)n1cnc(-c2ccccc2)c1-c1ccccc1	none
CC(C)NC(=O)COC(=O)c1ccc(Oc2ccccc2)cc1	GSH fluor 265
NS(=O)(=O)c1ccc(CCNC(=O)COC(=O)/C=C/c2ccc(Cl)cc2)cc1	none
O=C(COC(=O)/C=C/c1cccs1)Nc1ccc2ccccc2c1	Avidin bead fluor 68
CCC(c1nnnn1Cc1cccs1)N1CCN(C2CCCC2)CC1 (stereo unspecified)	none
CNC(=O)CC12CC3CC(CC(C3)C1)C2	GSH fluor 261
Cc1nc2ncnn2c(N2CCN(C(c3ccccc3)c3ccccc3)CC2)c1C	none
CCc1ccc2c(c1)/C(=N/OC)C(=O)N2	none
O=C(COC(=O)CCc1nc2ccccc2c(=O)[nH]1)Nc1ccc(Cl)cn1	Avidin bead fluor 49, RGS7-Gao reg inconclusive (no result: GSH fluor)
O=C(COC(=O)c1ccc(S(=O)(=O)NCc2ccco2)cc1)NC1CCCCC1	GSH fluor 268
